Experimental findings from PubChem BioAssay AID651661 (Broad Institute, 2012) are described below.

The whole screen tested about 350,000 compounds, of which about 2,300 (0.66%) were called active. This excerpt belongs to a sample that is enriched for actives. Values without a mark were called inactive.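 Rule for the calls: active = mean inhibition of at least 50% after viability correction, with every replicate also passing that limit; inconclusive = mean reaches 50% but only one of two replicates passes; inactive = the rest.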

The experiment is described as follows: blockers of EWS/Fli transcriptional output – A673 cells, NR0B1 luciferase, luminescence, MLPCN library, primary screen (AID 651661).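 Note: firefly luciferase signal divided by Alamar Blue viability fluorescence both relative to DMSO.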 The conditions noted are these: A673 NR0B1-luciferase reporter, viability-normalised; at 12.6 µM; hits give high values.
As usually defined, the inhibition is the relative decrease from the control value, in per cent. On to `O=C(C1CCCC1)N1CC(=O)N2[C@H](C1)[C@@H](c1ccc(-c3ccccc3F)cc1)[C@@H]2CO`, for which the inhibition was -3.17%.
As for `COc1ccc2c3c(n(C)c2c1)[C@H](CO)N(Cc1ccc(F)cc1)CC31CN(CC2CCOCC2)C1`, the inhibition is -3.68%.
In the case of `COc1ccc2c3c(n(C)c2c1)[C@@H](CO)N(C(=O)c1ccccn1)CC31CN(C)C1`, the inhibition is 2.95%.
In the case of `CC(=O)Nc1cccc(-c2ccnc3c2CC(C)(C(=O)NCc2ccccc2)O3)c1` (stereo unspecified) it was 56.4% (active).
With `COC(=O)C[C@H]1C=C[C@H](NC(=O)Nc2ccc(C(F)(F)F)cc2)[C@@H](CO)O1` the figure was -13.7%.
Consider `O=C(C1CCCCC1)N1CC(=O)N2[C@H](CO)[C@@H](c3ccc(-c4ccccc4F)cc3)[C@@H]2C1`, for which the inhibition is -0.368%.
In the case of `Cc1cccc(-n2ncc(Cl)c(Cl)c2=O)c1` it was 79.8% (active); in that of `COCC(=O)Nc1ccc2c(c1)C(=O)N(C)[C@@H]1CC[C@@H](CC(=O)NCC(F)(F)F)O[C@H]1CO2`, -7.87%; in that of `COc1ccc(NC(=O)Nc2ccc3c(c2)C(=O)N([C@@H](C)CO)C[C@H](C)[C@H](CN(C)Cc2ccc(C(F)(F)F)cc2)OCCCC[C@H](C)O3)cc1`, 6.84%.
For `C[C@@H]1CN([C@@H](C)CO)C(=O)Cc2cc(NC(=O)Nc3ccc4c(c3)OCO4)ccc2O[C@@H]1CN(C)CC1CCCCC1`, the inhibition is -9.05%.
Regarding `C[C@@H]1CN([C@@H](C)CO)C(=O)c2cc(NS(=O)(=O)c3cn(C)cn3)ccc2O[C@@H](C)CCCCO[C@@H]1CN(C)Cc1ccncc1`, the inhibition was 4.01%.
In the case of `CO[C@H]1CN(C)C(=O)c2ccc(NC(=O)C3CCC3)cc2OC[C@@H](C)NC[C@H]1C` it was 10.2%; in that of `C=C(C)C(=O)O[C@H]1C/C(C)=C\C(=O)/C=C(\C)[C@H](O)[C@@H]2OC(=O)C(=C)[C@@H]21`, 74% (active); in that of `CS(=O)(=O)N1CCN(C(=O)c2cc3ccccc3oc2=O)CC1`, -13.4%.
With `O=c1oc2ccccc2cc1-c1cn(-c2ccccc2)c(=S)[nH]1`, the inhibition was 67.6% (active).
Take `O=C(Nc1ccc(N2CCCCC2)cc1)c1cc(S(=O)(=O)N2CCOCC2)ccc1F`: the inhibition was 0.758%.
As for `CCCC(=O)Nc1ccc2c(c1)C(=O)N(C)[C@H]1CC[C@@H](CC(=O)NCC(F)(F)F)O[C@@H]1CO2`, the inhibition is 3%.
`CC(C)CNC(=O)C(=O)Nc1ccc(N(C)C)cc1`: the inhibition was -41.5%.
In the case of `CC(C)OC(=O)c1ccc(NCc2cc(O)ccc2O)cc1Cl` it was 59.4% (active); in that of `O=C(CCl)Nc1ccc(Sc2ccc(NC(=O)CCl)cc2)cc1`, 66.1% (active); in that of `CCC(=O)N(C)C[C@H]1Oc2cc(-c3ccccc3F)ccc2S(=O)(=O)N([C@H](C)CO)C[C@@H]1C`, 1.15%.
With `COC(=O)C[C@@H]1CC[C@@H]2[C@H](COc3ccc(NC(=O)c4cccc(F)c4)cc3C(=O)N2C)O1`, the inhibition was 61.7% (active).
Take `CO[C@@H]1CN(C)C(=O)c2ccc(NC(=O)c3ccc(F)cc3)cc2OC[C@H](C)N(C)C[C@H]1C`: the inhibition was 4.5%.
Take `COc1ccc(CNS(=O)(=O)c2ccc(-c3cnc(C4CC4)o3)cc2)cc1`: the inhibition was 4.87%.
Take `C[C@H](CO)N1C[C@H](C)[C@@H](CN(C)Cc2ccc(-c3ccccc3)cc2)Oc2ccc(NC(=O)CCC(F)(F)F)cc2CC1=O`: the inhibition is 72.1% (active).
As for `CO[C@H]1CN(C)C(=O)c2cc(NC(C)=O)ccc2OC[C@H](C)N(C(=O)CN(C)C)C[C@@H]1C`, the inhibition was -2.59%.
For `C[C@@H]1CN([C@@H](C)CO)C(=O)Cc2cc(NC(=O)CCCCCC(=O)Nc3ccccc3N)ccc2O[C@@H]1CN(C)C(=O)NC1CCCCC1`, the inhibition was 2.61%.
Take `CC1(C(=O)NCC2CCOCC2)Cc2c(-c3cccc(C(N)=O)c3)ccnc2O1` (stereo unspecified): the inhibition was 0.349%.
Consider `C[C@H](CO)N1C[C@H](C)[C@@H](CN(C)C(=O)NC2CCCCC2)Oc2c(NC(=O)Nc3ccc(F)cc3)cccc2C1=O`, for which the inhibition is 4.64%.
In the case of `COc1ccc(-c2nc(-c3ccccc3)no2)c(OC)c1` it was 77.6% (active); in that of `CO[C@H]1CN(C)C(=O)c2ccc(NC(=O)NC(C)C)cc2OC[C@@H](C)N(C(=O)CN(C)C)C[C@H]1C`, 8.16%; in that of `CCS(=O)(=O)N1CC2(C1)CN(S(=O)(=O)c1ccccc1)[C@H](CO)c1c2c2ccc(OC)cc2n1C`, -5.22%.
With `Cc1cccc(-n2ncc3c(=O)[nH]c(SCC(=O)Nc4cc(C)on4)nc32)c1`, the inhibition was -9.98%.
In the case of `COc1ccccc1NC(=O)N1CC(=O)N2[C@H](C1)[C@H](c1ccc(C#Cc3ccccc3)cc1)[C@@H]2CO`, the inhibition is 0.577%.
Regarding `CC(C)C#Cc1ccc([C@H]2[C@@H](C#N)N(C(=O)CN(C)C)[C@H]2CO)cc1`, the inhibition was 2.38%.
With `COc1ccc(CN(C)C[C@@H]2OCCCC[C@@H](C)Oc3ccc(NS(=O)(=O)c4ccc(C)cc4)cc3C(=O)N([C@@H](C)CO)C[C@H]2C)cc1` the figure was -18.8%.
In the case of `CCS(=O)(=O)N1[C@H](CO)[C@@H](c2ccccc2)C12CN(C(=O)c1ccccc1F)C2`, the inhibition is 8.71%.
Turning to `CO[C@@H]1CN(C)C(=O)c2ccc(NC(=O)NC(C)C)cc2OC[C@@H](C)N(Cc2ccc(-c3ccccn3)cc2)C[C@H]1C`, the inhibition was 0.576%.
`COC(=O)C[C@@H]1C[C@H]2c3cc(NC(=O)Nc4ccc(F)cc4)ccc3O[C@H]2[C@@H](CO)O1`: the inhibition was 6.58%.
In the case of `CN1C(=O)c2cc(NC(=O)C3CC3)ccc2OC[C@@H]2O[C@H](CC(=O)NCC3CCCCC3)CC[C@@H]21`, the inhibition is 6.23%.
In the case of `CCCc1cc(=O)[nH]c(SCC(=O)c2c(N)n(CC(C)C)c(=O)n(C)c2=O)n1`, the inhibition is 61.7% (active).
On to `O=C(C[C@@H]1C=C[C@@H](NS(=O)(=O)c2ccccc2)[C@H](CO)O1)N1CCN(c2ccccc2)CC1`, for which the inhibition was 2.46%.
In the case of `CC(=O)Nc1ccc(S(=O)(=O)Nc2ccc(N3CCCCC3)cc2)cc1`, the inhibition is 63.2% (active).
In the case of `COc1cc(OC)c(C(=O)NCc2ccc3c(c2)OCO3)cc1OC`, the inhibition was 9.01%.
With `Cc1cc(C(=O)Nc2ccc3c(c2)C(=O)N(C)[C@@H]2CC[C@@H](CC(=O)NC4CCCC4)O[C@@H]2CO3)no1` the figure was 4.52%; with `C[C@H](CO)N1C[C@H](C)[C@@H](CN(C)Cc2ccncc2)Oc2ncc(C#CC3CC3)cc2C1=O`, -3.48%.
